SRC2 inh: inhibition of GAL4-SRC2 driven luciferase reporter, primary screen, SRC2 inhibitor project, cell-based, luminescence; 370,000 tested, 0.17% active; inhibition, % at 9 µM; Nuclear receptor coactivator 2 (Homo sapiens), Q15596; HEK293 GAL4-SRC2 luciferase reporter;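 active = inhibition above the mean inhibition of all tested compounds plus 3 SD, set per campaign, cut at about 52% in these data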
SRC1 inh: SRC1 coactivator transcriptional activity inhibitors, primary screen, cell-based, luminescence; Nuclear receptor coactivator 1 (Homo sapiens), Q15788; HEK293 GAL4-SRC1 luciferase reporter; inhibition, % at 3.6 µM; 360,000 tested, 0.12% active; AID 588354, 2011;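 active = inhibition above the campaign mean plus 3 SD, with each screening campaign given its own cutoff, cut at about 60% in these data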
Gli-Sufu antag: Gli-Sufu pathway antagonists, primary screen, luciferase luminescence, Sufu-KO-LIGHT cells, uHTS | AID 588413, 2011 | Sufu-KO-LIGHT fibroblasts, Gli luciferase reporter luminescence | inhibition, % at 5 µM | 340,000 tested, 0.74% active;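 active = inhibition above about 55%, limit read from the data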
NR2F2 inh: NR2F2 transcriptional activity inhibitors, primary screen, cell-based, luciferase reporter, HEK293T, luminescence; COUP transcription factor 2 (Homo sapiens), P24468; HEK293T NGFI-A luciferase reporter; inhibition, % at 8.6 µM; 370,000 tested, 0.7% active; AID 686940, 2013;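 active = inhibition above a per-plate cutoff, mean inhibition of test wells between control levels plus 3 SD, cut at about 38% in these data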;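 also: cells cotransfected with COUP-TFII expression vector driving the NGFI-A reporter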
NR5A2 inv ag: LRH-1 (NR5A2) inverse agonists, primary screen, cell-based, luminescence, HEK293T, StAR-luciferase reporter; Nuclear receptor subfamily 5 group A member 2 (Homo sapiens), O00482; LRH-1 transfected, 24 h; inhibition, % at 3.6 µM; 360,000 tested, 0.13% active;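 active = inhibition above the mean inhibition of all tested compounds plus 3 SD, cut at about 73% in these data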
SRC3 inh: SRC3 coactivator transcriptional activity inhibitors, primary screen, cell-based, luminescence | Nuclear receptor coactivator 3 (Homo sapiens), Q9Y6Q9 | HEK293 GAL4-SRC3 luciferase reporter | inhibition, % at 3.6 µM | 360,000 tested, 0.17% active;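 active = inhibition above a per-campaign cutoff, the mean of all compounds plus 3 SD, cut at about 60% in these data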;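 also: higher means less SRC3-driven luciferase light from the GAL4 reporter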
Gli antag conf: Gli-SUFU pathway antagonists, confirmation, single concentration, luciferase luminescence, Sufu-KO-LIGHT cells. shares compounds with Gli-Sufu antag. inhibition, % at 5 µM. 2,500 tested, 40% active. AID 602428, 2012. Gli luciferase reporter;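 active = mean inhibition at 5 µM reaching about 45%, limit read from the data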
Gli cytotox: cytotoxicity in Sufu-KO-LIGHT cells, confirmation, cytotoxicity control for Gli-SUFU antagonist project, cell-based, ATP luminescence, single concentration; shares compounds with Gli-Sufu antag; cytotoxicity, % at 5 µM; 2,500 tested, 32% active; AID 651994, 2013;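 active = mean cytotoxicity at 5 µM above about 25%, limit read from the data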;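 also: cells exposed to compound overnight for roughly 16 to 18 hours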
Wnt3a counter: Wnt3a reporter signal inhibition, confirmation, counter-screen for Gli-SUFU antagonist project, Wnt-LIGHT cells, luminescence, single concentration. 2,500 tested, 20% active. AID 651995, 2013. inhibition, % at 6.25 µM. shares compounds with Gli-Sufu antag. Wnt3a-driven luciferase reporter;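 active = mean inhibition above about 25%, limit read from the data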
VP16 Luc counter: Gal4-VP16 luciferase reporter inhibitors, counter-screen for COUP-TFII antagonist project, cell-based, luminescence, HEK293. shares compounds with NR2F2 inh. inhibition, % at 8.5 µM. 2,500 tested, 25% active. AID 687007, 2013; in the data active = inhibition above about 13%
COUP-TFII conf: NR2F2 transcriptional activity inhibitors, confirmation, cell-based, luciferase reporter, HEK293, triplicate | HEK293 NGFI-A luciferase reporter, luminescence | 2,500 tested, 45% active | AID 687008, 2013 | shares compounds with NR2F2 inh | inhibition, % at 8.5 µM;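 active = mean inhibition over three repeats above a set limit taken from the earlier primary screen, cut at about 38% in these data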
Of the large screens only hits and unclear results are named; the others gave an inactive call (follow-up assays come after a bar, where shown); ! = not active in a repeat. Only some compounds are listed: those with a hit (about 1.3% of all), similar ones and a draw of the others.

COc1ccccc1-n1c(-c2ccccc2)c[n+]2c1CCc1ccccc1-2	Gli-Sufu antag 80.7, NR2F2 inh 70.6, SRC3 inh 74.0! | Gli antag conf 87.4 | Gli cytotox inactive | Wnt3a counter 31.9 | VP16 Luc counter 18.5! | COUP-TFII conf 63.2
COc1ccc(Cn2c(-c3ccc(C)cc3)c[n+]3ccccc23)cc1	SRC1 inh 61.2, Gli-Sufu antag 85.3, NR2F2 inh 51.8, NR5A2 inv ag 73.1 | Gli antag conf 86.1 | Gli cytotox 28.7 | Wnt3a counter 36.2 | VP16 Luc counter inactive | COUP-TFII conf 40.0
COc1ccc(COc2ccccc2C(=O)NCc2ccccc2)cc1F	NR2F2 inh 41.5 | Gli antag conf inactive | Gli cytotox inactive | Wnt3a counter inactive | VP16 Luc counter inactive | COUP-TFII conf inactive
O=c1c2ccccc2sc2c(CO)ccc(NCCN3CCCCC3)c12	none | Gli antag conf inactive | Gli cytotox inactive | Wnt3a counter inactive
COc1ccc(NS(=O)(=O)c2ccc(-c3coc(C)n3)cc2)cc1OC	Gli-Sufu antag 72.9, NR2F2 inh 51.5 | Gli antag conf 73.1 | Gli cytotox 28.5 | Wnt3a counter 50.6 | VP16 Luc counter inactive | COUP-TFII conf 59.3
COc1cc(C(=O)NC2CCCc3c2cnn3-c2ccccc2F)cc(OC)c1OC (stereo not drawn)	Gli-Sufu antag 61.1, NR2F2 inh 46.4 | Gli antag conf 47.7 | Gli cytotox 34.1 | Wnt3a counter inactive | VP16 Luc counter inactive | COUP-TFII conf inactive
CN(Cc1ccccc1)C1=CC(=[N+]2CCCC2)CC(C)(C)C1	Gli-Sufu antag 90.7, NR2F2 inh 72.5, SRC3 inh 62.6 | Gli antag conf 87.7 | Gli cytotox 27.2 | Wnt3a counter 48.3 | VP16 Luc counter 15.3 | COUP-TFII conf 64.3
CCCCC(=O)N(C)c1c(C)nc2ccc(C(=O)NCCOc3ccc(OC)cc3)cn12	none (no result: Gli-Sufu antag)
COc1cc(/C=C2/NC(=O)N(Cc3ccccc3F)C2=O)ccc1Oc1ccc([N+](=O)[O-])cn1	none
COc1cc2cc(C(=O)NCCc3c[nH]c4ccccc34)c(N)nc2cc1OC	none (no result: SRC1 inh, Gli-Sufu antag, SRC3 inh)
CN1/C(=C/c2cccc[n+]2C)Sc2ccccc21	Gli-Sufu antag 68.6, NR2F2 inh 53.1 | Gli antag conf 86.0 | Gli cytotox 38.1 | Wnt3a counter 36.1 | VP16 Luc counter inactive | COUP-TFII conf 47.7
CN(Cc1c(F)cccc1Cl)C(=O)C1=CC=CN2CCS(=O)(=O)N=C12	none
Cc1ccc(C23CC4CC(CC(C(=O)N5CCN(C)CC5)(C4)C2)C3)cc1	none
CCCOc1ccc(Br)cc1CSC(=N)N	Gli-Sufu antag 60.8, NR2F2 inh 54.2 | Gli antag conf 56.3 | Gli cytotox 27.3 | Wnt3a counter inactive | VP16 Luc counter 15.4 | COUP-TFII conf 49.3
Cc1cc(C)c(/C=N/NC(=O)c2nnn(-c3nonc3N)c2COc2ccc(F)cc2)c(C)c1	none | Gli antag conf inactive | Gli cytotox inactive | Wnt3a counter inactive
CC(C)c1[nH]nc2c1C(c1ccccc1)NC2=O (stereo not drawn)	none (no result: SRC1 inh, Gli-Sufu antag, NR5A2 inv ag, SRC3 inh)
C[C@@H]1ON(C)[C@H]2C[C@H]3c4[nH]c5cccc(-c6ccccc6)c5c4CCN3C[C@@H]12	none (no result: SRC1 inh, Gli-Sufu antag, NR5A2 inv ag, SRC3 inh)
CC(C)(C)c1[nH]nc2c1C(c1ccco1)C(C#N)=C(N)O2 (stereo not drawn)	none | Gli antag conf inactive | Gli cytotox inactive | Wnt3a counter inactive
Cc1ccccc1CN1CCCCC(NC(=O)c2cccc([N+](=O)[O-])c2)C1=O (stereo not drawn)	none (no result: SRC1 inh, Gli-Sufu antag, NR5A2 inv ag, SRC3 inh)
COc1ccc(C(=O)Nc2cc(C)on2)c(OC)c1	none
COC(=O)c1cc2c(c3c4cc(F)ccc4n(S(=O)(=O)c4ccc(C)cc4)c13)C(=O)N(Cc1ccc(C(F)(F)F)cc1)C2	none (no result: SRC1 inh, Gli-Sufu antag, NR5A2 inv ag, SRC3 inh)
CCN1CCN(/C=N/c2nc3c(s2)CCCC3)CC1	NR2F2 inh 50.5 | Gli antag conf 69.7 | Gli cytotox inactive | Wnt3a counter 80.3 | VP16 Luc counter 25.1 | COUP-TFII conf 55.1
CCOc1ccc(S(=O)(=O)NCc2ccncc2)cc1NC(=O)c1ccccc1	Gli-Sufu antag 62.5, NR2F2 inh 59.0 | Gli antag conf 66.0 | Gli cytotox 27.6 | Wnt3a counter inactive | VP16 Luc counter inactive | COUP-TFII conf 54.5
CC1(C)CC2CC(C)(CN2S(=O)(=O)c2ccc(C(=O)Nc3cc(S(=O)(=O)N4CCOCC4)ccc3Cl)cc2)C1 (stereo not drawn)	none
COc1cc(CNc2ccc3[nH]c(=O)[nH]c3c2)cc(Br)c1OCc1ccccc1F	none
COc1ccc(N2CCN(CNC(=O)c3ccccc3)CC2)cc1	none
CC(C)C[C@H]1COc2cc(Br)ccc2S(=O)(=O)N1Cc1cn(Cc2ccc(Br)cc2)nn1	none (no result: SRC1 inh, Gli-Sufu antag, NR5A2 inv ag, SRC3 inh)
Cc1cccc(C)c1NC(=S)N(CCN1CCCCCC1)Cc1ccco1	none | Gli antag conf inactive | Gli cytotox inactive | Wnt3a counter inactive
COc1cc(C(=O)N2CCN(c3ncnc4sc(C)c(C)c34)CC2)cc(OC)c1OC	Gli-Sufu antag 57.1, NR2F2 inh 48.4 | Gli antag conf 53.8 | Gli cytotox 31.3 | Wnt3a counter inactive | VP16 Luc counter inactive | COUP-TFII conf 47.8
Cc1ccc(S(=O)(=O)N2CCC(=O)N(CCOCc3ccc(C(F)(F)F)cc3)CC2)cc1	NR2F2 inh 51.3 | Gli antag conf inactive | Gli cytotox inactive | Wnt3a counter inactive | VP16 Luc counter inactive | COUP-TFII conf 38.1
COc1ccc(N2C(=O)c3n[nH]c(C)c3C2c2ccc(F)cc2)cc1 (stereo not drawn)	none (no result: SRC1 inh, Gli-Sufu antag, NR5A2 inv ag, SRC3 inh)
